Screening data: PubChem, Sanford-Burnham Center for Chemical Genomics
The list is not random: actives were taken first. Their share in the collection is about 4%.
TWEAK-Fn14 inh – inhibitors of TWEAK-Fn14 signaling, primary screen, luciferase reporter cells, uHTS. TWEAK-stimulated Fn14 reporter cells, luciferase luminescence, 8 h. inhibition, % at 10 µM. hit rate 2% among 360,000; in the data active = inhibition above about 50%
HIF-2a block – HIF-2a reporter inhibitors, primary screen, luminescence, 786-0 RCC cells | inhibition, % at 18.8 µM | hit rate 0.72% among 360,000 | 786-0 RCC cells HIF-2a reporter, luciferase luminescence, overnight;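 active = inhibition of the luminescence signal of 40% or more relative to plate controls, in a single-dose primary screen at 18.75 µM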
KKLEB tox – cytotoxicity in KKLEB CF airway cells, primary screen, cytotoxicity control for CF NF-kB inhibitor project, cell-based, uHTS, fluorescence assay plates. hit rate 0.36% among 360,000. KKLEB CF airway cells viability, ATPlite luminescence, overnight; stronger effect = lower value; cells stimulated with P. aeruginosa culture filtrate. AID 602141, 2011. activity change (cytotoxicity), % at 5 µM;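 active = corrected activity change at or below -50% at 5 µM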
CF NFkB block – inhibitors of PAF-induced NF-kB signaling, primary screen, cell-based, GFP fluorescence, uHTS. KKLEB NF-kB-GFP reporter, GFP fluorescence overnight. inhibition, % at 5 µM. hit rate 0.86% among 360,000. AID 588850, 2011;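 active = at least 50% inhibition at 5 µM, scaled per plate between neutral and stimulator controls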;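 also: PAF is a Pseudomonas aeruginosa culture filtrate used as stimulus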
TROY NFkB inh – inhibitors of TROY-driven NF-kB signaling, primary screen, Q293 LMP1-TROYcd cells, NF-kB luciferase, uHTS. hit rate 0.98% among 360,000. inhibition, % at 10 µM. AID 1347056, 2019. Q293 LMP1-TROYcd NF-kB luciferase reporter, 4 h;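 active = compounds whose plate-normalised and pattern-corrected inhibition of the luciferase reporter signal at the single screening dose is 50% or more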
Peg3 prom inh – Peg3 promoter-driven luciferase inhibitors, primary screen, cell-based, HeLa, luciferase luminescence; HeLa PEG-Prom luciferase reporter, overnight; inhibition, % at 20 µM; hit rate 1.7% among 360,000;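 active = inhibition of at least 50% at 20 µM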
Hits are given with their value.

Screening Cc1cc(N2CCN(C)CC2)nc2ccc(NC(=S)N3CCCCC3)cc12 returned TWEAK-Fn14 inh inactive, HIF-2a block inactive, KKLEB tox inactive, CF NFkB block inactive, TROY NFkB inh 54 and Peg3 prom inh inactive.
`CCCC(=O)NC(c1ccc2c(c1)OCO2)c1cc(Cl)c2cccnc2c1O` (configuration not stated) gave TWEAK-Fn14 inh inactive, HIF-2a block inactive, KKLEB tox inactive, CF NFkB block inactive, TROY NFkB inh inactive and Peg3 prom inh 54.5.
COc1ccc(S(=O)(=O)n2nc(OC(=O)c3ccc(C)cc3)cc2N)cc1 was read as TWEAK-Fn14 inh inactive, HIF-2a block inactive, KKLEB tox inactive, CF NFkB block inactive, TROY NFkB inh 59.3 and Peg3 prom inh inactive.
CCOc1ccc(S(=O)(=O)N2CCN(C(=O)c3cc([N+](=O)[O-])ccc3N3CCOCC3)CC2)cc1 was read as TWEAK-Fn14 inh inactive, HIF-2a block inactive, KKLEB tox inactive, CF NFkB block inactive, TROY NFkB inh inactive and Peg3 prom inh inactive.
Screening CC(C)(C)c1ccc(CC(=O)N2CCC2(C)C(=O)NCc2ccc(Cl)cc2)cc1 (configuration not stated) returned TWEAK-Fn14 inh inactive, HIF-2a block inactive, KKLEB tox inactive, CF NFkB block inactive, TROY NFkB inh inactive and Peg3 prom inh inactive.
`CCOC(=O)N1CCN(c2c(N3CCN(c4ccccc4F)CC3)c(=O)c2=O)CC1` gave TWEAK-Fn14 inh inactive, HIF-2a block inactive, KKLEB tox inactive, CF NFkB block inactive, TROY NFkB inh inactive and Peg3 prom inh inactive.
For CCCCCc1ccc(-c2cn(CC3CCCCC3)nn2)cc1 the results were TWEAK-Fn14 inh inactive, HIF-2a block inactive, KKLEB tox inactive, CF NFkB block inactive, TROY NFkB inh inactive and Peg3 prom inh inactive.
For Cc1c(C(=O)N/N=C/c2ccc(O)c(Br)c2)sc(N)c1C#N the results were TWEAK-Fn14 inh inactive, HIF-2a block inactive, KKLEB tox inactive, CF NFkB block inactive, TROY NFkB inh inactive and Peg3 prom inh inactive.
Screening COc1cc(OC)cc(C(=O)Nc2nnc(NC(=S)Nc3ccccc3)s2)c1 returned TWEAK-Fn14 inh inactive, HIF-2a block inactive, KKLEB tox inactive, CF NFkB block 65, TROY NFkB inh inactive and Peg3 prom inh inactive.
For CC(=NNC(=S)Nc1cccc(C)c1)c1ccccn1 the results were TWEAK-Fn14 inh inactive, HIF-2a block inactive, KKLEB tox inactive, CF NFkB block inactive, TROY NFkB inh inactive and Peg3 prom inh inactive.
O=C(O)c1ccc2noc(-c3ccccc3)c2c1 was read as TWEAK-Fn14 inh inactive, HIF-2a block inactive, KKLEB tox inactive, CF NFkB block inactive, TROY NFkB inh inactive and Peg3 prom inh inactive.
`COc1cc2c(cc1NC(=O)CSc1cccc[n+]1[O-])oc1ccccc12` gave TWEAK-Fn14 inh inactive, HIF-2a block inactive, KKLEB tox inactive, CF NFkB block inactive, TROY NFkB inh inactive and Peg3 prom inh inactive.
Screening O=C(CCCN1C(=O)/C(=C\c2cccc(Br)c2)SC1=S)Nc1cccnc1 returned TWEAK-Fn14 inh inactive, HIF-2a block 61, KKLEB tox inactive, CF NFkB block inactive, TROY NFkB inh inactive and Peg3 prom inh 96.
Screening CC(=O)Nc1ccc(/C=C2\CCc3ccccc3C2=O)cc1 returned TWEAK-Fn14 inh 76, HIF-2a block inactive, KKLEB tox -57, CF NFkB block inactive, TROY NFkB inh 71 and Peg3 prom inh inactive.
O=C(Nc1ccc(N2CCCC2)c(Cl)c1)c1ccco1 was read as TWEAK-Fn14 inh inactive, HIF-2a block inactive, KKLEB tox inactive, CF NFkB block inactive, TROY NFkB inh inactive and Peg3 prom inh inactive.
Screening O=C(c1ccncc1)N1CCc2ccccc2C1 returned TWEAK-Fn14 inh inactive, HIF-2a block inactive, KKLEB tox inactive, CF NFkB block inactive, TROY NFkB inh inactive and Peg3 prom inh inactive.
For COc1ccc2[nH]c3c4c(ccc3c2c1)C(=O)C=CC4=O the results were TWEAK-Fn14 inh 71.7, HIF-2a block 80.2, KKLEB tox inactive, CF NFkB block 64.3, TROY NFkB inh inactive and Peg3 prom inh 116.8.
CCc1ccccc1NC(=O)COc1ccc2c(=O)c(Oc3cc(C)ccc3C)coc2c1 was read as TWEAK-Fn14 inh inactive, HIF-2a block inactive, KKLEB tox inactive, CF NFkB block inactive, TROY NFkB inh 56 and Peg3 prom inh inactive.
Screening CN(C)S(=O)(=O)c1ccc(/C(O)=C2/C(=O)C(=O)N(Cc3cccnc3)C2c2cccs2)cc1 (configuration not stated) returned TWEAK-Fn14 inh inactive, HIF-2a block inactive, KKLEB tox inactive, CF NFkB block inactive, TROY NFkB inh inactive and Peg3 prom inh inactive.
`Cc1ccc(-c2nc(C=Nc3ccc(O)cc3)c(O)o2)cc1` gave TWEAK-Fn14 inh 64, HIF-2a block inactive, KKLEB tox inactive, CF NFkB block inactive, TROY NFkB inh inactive and Peg3 prom inh inactive.
For Cc1nn2cc(-c3ccc(-c4ccccc4)cc3)nc2s1 the results were TWEAK-Fn14 inh inactive, HIF-2a block inactive, KKLEB tox inactive, CF NFkB block inactive and Peg3 prom inh inactive.
Screening Cc1csc(NC(=O)C2COc3ccccc3O2)n1 (configuration not stated) returned TWEAK-Fn14 inh 78, HIF-2a block inactive, KKLEB tox inactive, CF NFkB block inactive, TROY NFkB inh inactive and Peg3 prom inh inactive.
Screening CC(C)OC(=O)C(C(=O)C(F)(F)F)c1cc(NS(=O)(=O)c2ccc3ccccc3c2)c2ccccc2c1O (configuration not stated) returned TWEAK-Fn14 inh 62, HIF-2a block inactive, KKLEB tox inactive, CF NFkB block inactive, TROY NFkB inh 68 and Peg3 prom inh inactive.
For CNc1ccc(Br)cc(C(=O)/C=C/c2cccc(Cl)c2Cl)c1=O the results were TWEAK-Fn14 inh inactive, HIF-2a block inactive, KKLEB tox inactive, CF NFkB block inactive, TROY NFkB inh inactive and Peg3 prom inh 106.
`Cc1ccc2c(c1)c(CC(=O)Nc1ccc(F)cc1)c(C(=O)O)n2C` gave TWEAK-Fn14 inh 106, HIF-2a block inactive, KKLEB tox inactive, CF NFkB block inactive, TROY NFkB inh inactive and Peg3 prom inh inactive.
COc1cc2[nH]c3c(N4CCN(c5ccccn5)CC4)ncnc3c2cc1OC was read as TWEAK-Fn14 inh 73, HIF-2a block inactive, KKLEB tox inactive, CF NFkB block inactive, TROY NFkB inh inactive and Peg3 prom inh 100.
